SENP6 block: SENP6 protease inhibitors, primary screen, biochemical, luminescence, uHTS | Sentrin-specific protease 6 (Homo sapiens), Q9GZR1 | Recombinant SENP6 catalytic domain, aminoluciferin luminescence | inhibition, % at 10 µM | 1.8% of 330,000 active | AID 2599, 2010;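 active means inhibition above about 50% at the single tested dose, limit read from the data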;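 further: plate controls were DMSO wells with enzyme for no effect and DMSO wells lacking enzyme for full effect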
SENP8 block-1: SENP8 protease inhibitors, primary screen, biochemical, luminescence | inhibition, % at 10 µM | 1.2% of 330,000 active | purified SENP8, Z-RLRGG-aminoluciferin cleavage; in the data active means inhibition above about 50%
Target sequence (Q96LD8 whole entry, looked up): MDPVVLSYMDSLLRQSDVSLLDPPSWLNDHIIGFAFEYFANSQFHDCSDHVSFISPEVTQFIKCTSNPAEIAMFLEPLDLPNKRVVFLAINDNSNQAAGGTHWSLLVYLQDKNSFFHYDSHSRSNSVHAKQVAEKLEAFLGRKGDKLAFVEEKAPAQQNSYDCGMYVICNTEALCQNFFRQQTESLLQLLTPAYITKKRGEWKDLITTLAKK
SENP7 block: SENP7 protease inhibitors, primary screen, biochemical, luminescence, uHTS | inhibition, % at 5 µM | Sentrin-specific protease 7 (Homo sapiens), Q9BQF6 | AID 434973, 2010 | recombinant SENP7, Z-RLRGG-aminoluciferin luminescence, 40 min | 1.5% of 330,000 active;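 active means inhibition above about 50% at the single test dose, limit read from the data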;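 further: plate controls were DMSO with enzyme for no effect and no enzyme buffer wells for full effect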
EBI2 block: EBI2 receptor antagonists, beta-arrestin recruitment, primary screen, cell-based, luminescence, 7a,25-OHC stimulation, uHTS | inhibition, % at 5 µM | 7a,25-OHC stimulated | 0.81% of 360,000 active; in the data active means inhibition above about 38%;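 further: enzyme fragment complementation signal reports receptor beta-arrestin coupling in cells; 0% = agonist plus DMSO wells and 100% = wells without agonist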
Target sequence (P32249 whole entry, looked up, the tested form may be a part): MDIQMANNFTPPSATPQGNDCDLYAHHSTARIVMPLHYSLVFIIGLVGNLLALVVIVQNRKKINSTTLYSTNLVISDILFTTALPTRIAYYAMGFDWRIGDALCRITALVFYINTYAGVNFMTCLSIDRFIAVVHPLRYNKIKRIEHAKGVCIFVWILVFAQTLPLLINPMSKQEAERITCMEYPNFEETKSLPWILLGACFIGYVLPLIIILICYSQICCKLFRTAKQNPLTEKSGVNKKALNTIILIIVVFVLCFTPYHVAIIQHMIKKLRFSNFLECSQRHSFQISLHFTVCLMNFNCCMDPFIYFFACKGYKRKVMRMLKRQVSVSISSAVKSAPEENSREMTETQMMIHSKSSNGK
SENP8 block-2: human SENP8 protease inhibitors, primary screen, biochemical, fluorescence, Nedd8 protein substrate, uHTS | Sentrin-specific protease 8 (Homo sapiens), Q96LD8 | recombinant SENP8 | inhibition, % at 20 µM | 0.64% of 360,000 active; in the data active means inhibition mostly above about 40%, no sharp cut-off; inactive means mostly below about 27%
AHR act: AHR activators, primary screen, cell-based, luminescence, luciferase reporter, human; Aryl hydrocarbon receptor (Homo sapiens), P35869; AHR-responsive luciferase reporter cells; activation, % at 5 µM; 2.5% of 320,000 active; AID 2796, 2010; in the data active means activation above about 47%;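 further: 0% = vehicle wells and 100% = reference agonist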
Starred values were filed as active, the others as inactive; i = inactive; nt = no result shown. This is a sample that favours compounds with a hit; in the whole collection about 5% have one here.

SMILES | SENP6 block | SENP8 block-1 | SENP7 block | EBI2 block | SENP8 block-2 | AHR act
S=C(N=Nc1ccccc1)NNc1ccccc1 | 13 | 7 | 1 | 3 | 5 | 53*
CCOC(=O)c1sc(Nc2nc3ccc(OC)cc3s2)cc1C | 0 | -3 | 7 | 13 | -392 | 38
N#Cc1ccc(OCC(=O)n2cc(C(=O)c3cc(Cl)cc(Cl)c3O)cn2)cc1 | -5 | 1 | 6 | nt | nt | 70*
O=C(NN1C(=O)C2C3c4ccccc4C(c4ccccc43)C2C1=O)c1ccccc1 (stereo unspecified) | -7 | -2 | 1 | -7 | 9 | -2
COCCn1c(SCC(=O)NC2CCCC2)nc2c(c1=O)SCC2 | 13 | 7 | -2 | 3 | 8 | 1
COc1c2occc2c(OC)c2c(=O)cc(C(F)(F)C(F)(F)F)oc12 | -5 | 6 | 0 | 3 | 10 | 41
Cc1csc2c(N3CCN(C(=O)NC(C)(C)C)CC3)ncnc12 | -43 | 1 | 7 | -10 | 19 | -7
CC(=O)n1cc(C(C[N+](=O)[O-])SCCN)c2ccccc21 (stereo unspecified) | -1 | -2 | 2 | -52 | -8 | 51*
S=c1[nH]c(-c2ccccc2)cn1-c1ccccc1 | 11 | 2 | 11 | -7 | 7 | 36
O=C(c1ccco1)N1CCN(c2ncnc3c(-c4ccc(Cl)cc4)nsc23)CC1 | -3 | 6 | 9 | -4 | -289 | 58*
c1ccc(-c2nc(SCc3nc4ccccc4[nH]3)c3oc4ccccc4c3n2)cc1 | -13 | 8 | -7 | 29 | -31 | 68*
O=C1C=CC2(O[C@H](c3ccccc3)[C@@H](c3ccccc3)O2)[C@H](Sc2ccccc2O)C1 | nt | nt | nt | 72* | -3 | nt
NC(=S)N=Nc1c(O)[nH]c2c(Br)cc(Br)cc12 | -23 | -9 | -8 | 12 | 52* | 63*
CCSC1=NC2(CCCCC2)Nc2sc3c(c21)CCCC3 | -5 | 3 | -3 | -7 | -34 | 7
COc1cc(-c2nc3ccccn3c2NCc2ccccc2)ccc1SC1CCCCC1 | -9 | -17 | -14 | 24 | -472 | 69*
CCOc1ccc(C(=O)c2ccc(OCC)c(N)c2)cc1N | -7 | -1 | 1 | 14 | 17 | 60*
OCC1(CCOc2ccccc2)CCN(C2Cc3ccccc3C2)CC1 | 14 | 6 | 4 | 11 | 22 | 8
CCCCCN1C=CC=C/C1=C\C=C(C#N)C#N | -8 | -4 | -3 | 2 | 36 | 0
COc1ccc(/C=C/C(=O)c2ccc(OC)cc2OC)cc1 | -22 | -17 | -6 | 25 | 30 | -3
O=C(Nc1ccc(OC(F)(F)F)cc1)c1cc(S(=O)(=O)N2CCCCC2)ccc1N1CCOCC1 | nt | nt | nt | 9 | 13 | nt
CCN(CC)c1ccc2c(C)cc(=O)oc2c1 | -4 | 7 | -1 | -2 | -401 | 0
COc1cccc(C(=O)/C=C2\NCCc3cc(OC)c(OC)cc32)c1 | -2 | 3 | 1 | -6 | -20 | 53*
Cc1cc(C(=O)Nc2cccc3ccccc23)oc1C | nt | nt | nt | -9 | -62 | nt
Cc1ccc(-c2cc(-c3ccc(C)o3)nc(N)c2C#N)cc1 | 5 | 0 | 6 | -2 | -494 | 3
COc1cccc(NC(=O)c2cc([N+](=O)[O-])ccc2NCc2cccnc2)c1 | -14 | -5 | -2 | 12 | 10 | 66*
SMILES | SENP6 block | SENP8 block-1 | SENP7 block | EBI2 block | SENP8 block-2 | AHR act
O=C(Nc1ccc2c(c1)OCO2)c1cc(-c2cccnc2)nc2ccccc12 | -10 | 6 | 6 | -8 | 10 | 47*
Cc1ccc(C#N)c(SCC(=O)Nc2nccs2)n1 | -24 | 1 | 0 | -9 | -289 | 63*
C/C(O)=C(/C=Nc1ccccc1)C(=O)Nc1ccccc1 | 1 | -5 | 0 | 4 | 18 | 48*
Cc1ccc(C(=O)N/N=c2\sc3ccccc3n2C)cc1 | -20 | -15 | -3 | -2 | 20 | 95*
O=[N+]([O-])c1ccc2nc(CCCc3nc4ccc([N+](=O)[O-])cc4[nH]3)[nH]c2c1 | -9 | -2 | -7 | 5 | 6 | 2
CC1CC1c1ccc(/C=C(\C#N)C(=O)Nc2cc(Cl)ccc2Cl)o1 (stereo unspecified) | 5 | 2 | 3 | 30 | -129 | 60*
CCCCn1c(=O)c(CCC(=O)OCC(=O)Nc2ccc(F)c(Cl)c2)nc2ccccc21 | -13 | -7 | -8 | -5 | -80 | 0
O=C(c1cc(-c2ccc(O)cc2)on1)N1CCCCCC1 | 13 | -14 | -12 | 0 | -1 | 1
C[C@@H](c1ccccc1)N1C[C@H](COCc2ccccc2)Oc2cc(N3CC[C@H](N(C)C)C3)ccc2S1(=O)=O | nt | nt | nt | -2 | -6 | nt
O=C(C(=O)N1CCN(C(=O)OCc2ccccc2)CC1)c1cccs1 | nt | nt | nt | 10 | 11 | nt
COc1ccc(Oc2cn[nH]c2-c2ccc(OCC(=O)NN)cc2O)cc1 | -8 | -4 | 6 | -9 | 10 | 58*
CCn1nc(NC(=O)c2ccncc2)c2cc3cc(C)ccc3nc21 | -22 | -7 | 14 | 6 | -190 | 62*
COc1ccccc1OCC(O)Cn1c(=N)n(Cc2ccccc2)c2ccccc21 (stereo unspecified) | -2 | -1 | -11 | 16 | 14 | 28
CC(O)(c1cccc(F)c1)c1nc(-c2cccc3cccnc23)cs1 (stereo unspecified) | nt | nt | nt | 4 | -170 | nt
CN(C)CCCN(C(=O)c1ccc(S(=O)(=O)N(C)C2CCCCC2)cc1)c1nc2ccc(Br)cc2s1 | -19 | -17 | -4 | 10 | 7 | -10
CN(/N=C/C=C/c1ccccc1)c1cc(=O)n(C)c(=O)[nH]1 | -11 | 2 | 3 | 16 | 15 | 70*
N#C/C(=C\c1ccc(O)c(O)c1)C(=O)c1ccc(O)c(O)c1 | 83* | 81* | 45 | 3 | 11 | 0
CC(C)NC(=O)c1ccc(N(Cc2ccc(Cl)cc2)S(C)(=O)=O)cc1 | 3 | -4 | 4 | -7 | 8 | 2
Cc1ccsc1C(=O)OCc1nc2ccsc2c(=O)[nH]1 | -5 | -12 | -5 | -4 | 26 | 3
S=C(N/N=C/c1ccc2c(c1)OCO2)NC1CC2CCC1C2 (stereo unspecified) | -16 | -3 | 9 | 31 | 2 | 68*
Cc1cc(=O)oc2ccc(OCc3ccccc3)cc12 | -15 | -7 | 0 | 2 | -113 | 51*
CC(C)c1ccc(NC(=O)C2Cc3c(-c4ccco4)ccnc3O2)cc1 (stereo unspecified) | nt | nt | nt | -8 | 8 | nt
Cc1cn([C@H]2C[C@H](O)[C@@H](/C=C/C(=O)NCc3ccco3)O2)c(=O)[nH]c1=O | nt | nt | nt | -11 | 29 | nt
O=c1[nH]c(-c2ccco2)nc2sc3c(c12)CCCC3 | 51* | 11 | 26 | 2 | -53 | 4
